Screens (PubChem)
HEK293 cAMP cs: qHTS Assay for Agonists of the Thyroid Stimulating Hormone Receptor: Activators of Intracellular cAMP Concentrations in Parental HEK 293 | parental HEK293 CNG cAMP sensor, membrane potential fluorescence | Potency, µM (highest dose often 57.1 µM), without a hit: at the highest dose activation, actives largely listed as activators | hit rate 2.5% among 73,000; also: % of control where 0% means no effect; nearly all actives have a fitted effect of over 55% in size
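Parental HEK 293 cells stably expressing a modified CNG channel (no TSHR) report cAMP rise as membrane depolarization. Membrane potential dye with 100 uM RO 20-1724 was loaded for 60 min at room temperature, then compound added for 30 min; fluorescence read at 590 nm.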
ERK AVP block: qHTS Assay for Inhibitors of the ERK Signaling Pathway using a Homogeneous Screening Assay. HEK293-V1b, vasopressin-stimulated pERK AlphaScreen. Potency, µM (doses to about 57.5 µM), for the others: top-dose activity, negative = inhibition, most hits filed as inhibitors. AID 995, 2007. hit rate 0.99% among 72,000; also: % is scaled to controls: 0 for no effect and ±100 for the full control effect; nearly all actives have a fitted effect of over 55% in size
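qHTS, compounds titrated on V1b-expressing HEK293 cells. Preincubation 30 min at 37C, vasopressin 25 nM for 5 min, lysis 10 min, bead incubation 5 hr at room temperature.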
Caspase-1 inhib: qHTS Assay for Allosteric/Competitive Inhibitors of Caspase-1 | P29466 | Caspase-1 enzyme, Ac-WEHD-AFC fluorogenic rate | Potency, µM (doses to about 57.5 µM), for the others: top-dose activity change, negative = inhibition, usual class: inhibitors | hit rate 0.03% among 75,000 | AID 900, 2007;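 also: plate controls were vehicle for no effect and no substrate for full effect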
Target sequence (P29466 120-297 limits assumed): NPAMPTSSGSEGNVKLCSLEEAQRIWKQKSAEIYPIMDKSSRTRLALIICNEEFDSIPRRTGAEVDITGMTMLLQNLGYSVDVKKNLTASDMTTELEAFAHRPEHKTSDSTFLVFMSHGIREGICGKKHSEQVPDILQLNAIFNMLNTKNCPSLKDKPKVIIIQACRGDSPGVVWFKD
Target sequence (P29466 317-404 limits assumed): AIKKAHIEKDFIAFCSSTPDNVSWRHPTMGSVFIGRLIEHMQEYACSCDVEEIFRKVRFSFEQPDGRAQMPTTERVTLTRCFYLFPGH
TSHR agonist: qHTS Assay for Agonists of the Thyroid Stimulating Hormone Receptor. AID 926, 2007. hit rate 0.48% among 73,000. Potency, µM (titrated, usually from 57.1 µM), without a hit: at the highest dose activation, hits mostly activators. Thyrotropin receptor (Homo sapiens), P16473. HEK293-CNG-TSHR cells (CNG channel as cAMP sensor), membrane potential dye, cAMP; active = well fitted activation curve with a large enough effect in the main read-out, with a control signal flat, not every such curve was filed as active; inconclusive = small, poorly fitted or top-dose-only effect, or a change in a side signal; inactive = no such curve, though single readings can be large or run the other way; % of control where 0% means no effect;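 also: the control signal comes from parental cells without the receptor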
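HEK 293 cells stably expressing TSHR and a cAMP-gated CNG channel; parental CNG-only cells as counterscreen. Cells preloaded 60 min with membrane potential dye plus 100 uM RO 20-1724, then compound 30 min; fluorescence read at 590 nm.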
Casp7 inh: qHTS Assay for Allosteric/Competitive Inhibitors of Caspase-7; Potency, µM (highest dose often 57.5 µM), inactives show at the highest dose activity change, negative = inhibition, hits mostly inhibitors; AID 889, 2007; hit rate 0.02% among 75,000; recombinant caspase-7, Ac-DEVD-AFC fluorescence rate; active = well fitted inhibition curve with a large enough effect in the main read-out, with a control signal flat, not every such curve was filed as active; inconclusive = small, poorly fitted or top-dose-only effect, or a change in a side signal; also: % of control where 0% means no effect
GBA activity: Glucocerebrosidase | Lysosomal acid glucosylceramidase (Homo sapiens), P04062 | purified enzyme, resorufin glucoside fluorescence (screen aimed at inhibitors), 20 min | Potency, µM | hit rate 1.1% among 48,000; in the data active = potency below about 15 µM; inconclusive = mostly about 16 µM to 33 µM;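 also: the screen sought inhibitors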
Target sequence (P04062 whole entry, looked up): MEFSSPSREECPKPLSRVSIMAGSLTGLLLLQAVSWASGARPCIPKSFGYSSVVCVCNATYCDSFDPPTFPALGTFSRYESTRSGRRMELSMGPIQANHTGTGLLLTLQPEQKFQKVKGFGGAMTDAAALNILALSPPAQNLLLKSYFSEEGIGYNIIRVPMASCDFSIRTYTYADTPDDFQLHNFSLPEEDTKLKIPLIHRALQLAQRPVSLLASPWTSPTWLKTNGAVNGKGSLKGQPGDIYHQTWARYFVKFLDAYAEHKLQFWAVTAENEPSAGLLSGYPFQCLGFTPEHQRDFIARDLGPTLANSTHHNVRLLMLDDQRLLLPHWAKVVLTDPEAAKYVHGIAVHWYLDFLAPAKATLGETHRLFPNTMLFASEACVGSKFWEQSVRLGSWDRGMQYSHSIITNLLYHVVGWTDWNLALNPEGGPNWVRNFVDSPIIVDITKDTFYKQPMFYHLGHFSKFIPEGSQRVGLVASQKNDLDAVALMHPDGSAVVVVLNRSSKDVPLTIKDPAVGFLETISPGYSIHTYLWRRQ
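Normal human glucocerebrosidase (0.2 nM final) was assayed with resorufin β-D-glucopyranoside (30 uM final) in 50mM citric acid/KH2PO4, 10mM sodium taurocholate, 0.01% tween-20, pH 5.9. Compounds were titrated; fluorescence (Ex 548, Em 600) read after 20 min at RT.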
The depositor's hits bear a star; i = inactive; ? = inconclusive; . = no result given; [ ] = dose if it differs, or a comment. A selection: hits, their analogues and other compounds. The true share with any hit is near 4.5%. Unless noted, calls follow the shape of the dose curve; as a rule, active = well fitted curve in the direction sought with a large enough effect; inconclusive = small, poorly fitted or top-dose-only effect, or another doubt; inactive = no such curve, though single readings can be large; an effect the other way counts as inactive or inconclusive. Potency is read from the fitted curve at half-maximal effect.

SMILES	HEK293 cAMP cs	ERK AVP block	Caspase-1 inhib	TSHR agonist	Casp7 inh	GBA activity
O=C1OC(Nc2nccs2)c2ccccc21 (stereo not given)	1.8%	8.2%	-0.2%	-0.6%[11.4 µM]	1.2%	>76.9
CCOC(=O)C1CCCN(CC(=O)NC2CC2)C1 (stereo not given)	1.5%	-9.2%	-2.7%	-0.2%	0.6%	>76.9
Cc1nc2cnc(Oc3ccccc3)nc2n(CCc2ccccc2)c1=O	1.58µM*	12.3%	-1.7%	?	-2.0%	.
CC(C)Cn1c(N)c(C(=O)COC(=O)c2ccc3c(c2)OCCO3)c(=O)n(C)c1=O	10.3%	-3.9%	-4.0%	6.4%	-5.1%	?
CCCCC[C@H](O)/C=C/[C@H]1[C@H](O)CC(=O)[C@@H]1C/C=C\CCCC(=O)O	0.01µM*	?	1.7%	?	-1.5%	.
CC(=O)OCC1OC(c2ccc3c(c2)OCO3)C=CC1OC(C)=O (stereo not given)	14.0%[11.4 µM]	5.6%[11.5 µM]	3.0%[11.5 µM]	0.1%[11.4 µM]	1.5%[11.5 µM]	.
O=C(CCCCCN1C(=O)c2ccccc2C1=O)NCc1ccco1	4.3%	-5.5%	-1.2%	-3.5%	1.3%	>76.9
Cn1c(SCC(=O)NCc2ccco2)nc2ccccc2c1=O	20.8%	10.2%	-1.2%	10.4%	-1.0%	>76.9
CC1=C(C#N)C(c2cn(-c3ccccc3)nc2-c2cccs2)C(C#N)=C(C)N1	-28.0%	2.9%	-12.7%	.	-8.2%	i
CCCCC(CC)CNC(=O)c1ccc2c(c1)OCO2 (stereo not given)	3.98µM*	0.3%	-1.1%	?	0.5%	.
CNc1nc(N2CCc3ccccc32)ncc1F	-4.9%	?	-1.4%	9.7%	-1.4%	>76.9
C/C=C(/C)C#N	-19.3%	-4.1%	-2.7%	-4.9%	0.5%	.
COc1ccc2[nH]c(=O)c(CN(C)C(=O)COc3ccccc3)cc2c1	-0.1%	-2.5%	1.4%	15.2%	-1.4%	>76.9
Cc1cc(NC(=O)c2ccccc2Oc2ccccc2)no1	?	0.2%	-1.6%	?	1.8%	>76.9
COc1ccc(N(C(=O)c2ccco2)S(=O)(=O)c2cccs2)cc1	?	-14.8%	-0.8%	?	0.2%	>76.9
C/C(N)=C(/C#N)C(=O)CSc1nnc(SCc2ccc(Cl)cc2)s1	31.6µM*	?	-3.1%	?	-2.7%	>76.9
COc1ccc(N2CCCn3c2nc2c3c(=O)n(CCc3ccccc3)c(=O)n2C)cc1	-11.7%	-3.1%	0.0%	-3.8%	4.2%	12*
COCc1nnc(NC(=O)c2ccc(NC(C)=O)cc2)s1	1.8%	-6.7%	2.0%	-6.3%	-2.3%	6.81*
COc1ccc2c(c1)c(=O)oc1cc(OCC(=O)N3CCC(C)CC3)ccc12	?	?	0.8%	?	-14.5%	>76.9
CCOC(=O)C(C(=O)OCC)c1cc(Br)c2noc3c2c1C(=O)c1ccccc1-3	-19.9%	25.1µM*	-15.5%	-16.5%	-26.1%	?
CCOc1ccccc1CN(CCc1ccc2c(c1)OCO2)Cc1ccccn1	15.8µM*	0.1%	-0.7%	?	-2.0%	.
Cc1ccccc1OCC(=O)Nc1ccccc1N1CCOCC1	25.1µM*	6.8%	-1.7%	?	-1.6%	.
CCCCC[C@H](O)/C=C\[C@@H]1[C@H](O)CC(=O)[C@@H]1CCCCCCC(=O)O	0.0025µM*	-6.5%[25.7 µM]	-1.3%[25.7 µM]	?	0.4%[25.7 µM]	.
Cc1ccc(C)c(NC(=O)NCc2ccc(Cl)cc2)c1	11.9%[11.4 µM]	-33.1%[11.5 µM]	-4.5%[11.5 µM]	0.2%[11.4 µM]	-0.9%[11.5 µM]	.
CCc1nnc(NC(=O)CSc2nc3c(cc2C#N)CCC3)s1	5.9%	-4.8%	.	-9.1%	?	>76.9
SMILES	HEK293 cAMP cs	ERK AVP block	Caspase-1 inhib	TSHR agonist	Casp7 inh	GBA activity
CC(C)NC(=O)c1ccccc1-c1nc(-c2ccccc2Cl)no1	?	-20.0%	0.6%	?	0.0%	>76.9
CN1CCN(c2ccccc2NC(=O)c2cc(Br)ccc2Cl)CC1	-0.9%	-8.7%	0.9%	11.5%	1.9%	>76.9
COc1ccc(C2C(C(=O)NCCN3CCOCC3)c3ccccc3C(=O)N2C2CCCCC2)cc1 (stereo not given)	7.5%	13.8%	0.9%	11.3%	0.2%	13.9*
Cc1ccc(Cl)cc1N1CCN(C(c2ccc(C#N)cc2)c2nnnn2C2CCCC2)CC1 (stereo not given)	1.26µM*	-3.5%	-0.4%	?	-2.7%	>15.4
O=C(NCc1ccco1)c1sc(=S)n2c1[nH]c(=O)c1ccccc12	25.1µM*	-22.3%	-7.6%	?	-3.3%	>76.9
CN(C)C(=O)c1ccc(-c2cncnc2NCc2cccnc2)cc1	?	-15.2%	1.1%	?	-0.6%	.
O=C(CSc1nnc(COc2ccccc2)n1Cc1ccco1)c1ccc(F)cc1	15.8µM*	-28.7%	-1.8%	?	-6.3%	>76.9
O=C1Nc2ccccc2C1(O)Cc1ccncc1 (stereo not given)	5.4%	-10.7%	-1.3%	-2.0%	0.4%	>76.9
CCCc1[nH]n(-c2nc3ccccc3s2)c(=O)c1C=NCC1CCCO1 (stereo not given)	2.6%	-13.5%	3.7%	2.7%	-1.9%	12.7*
CCCC(=O)N1CCN(c2ccc(NC(=O)c3cc4ccccc4o3)cc2Cl)CC1	26.8%	7.94µM*	-5.2%	28.6%	-2.8%	4.22*
CCOc1ccccc1C(=O)Nc1cc(Cl)ccc1O	-33.1%	10µM*	-4.2%	?	-4.9%	.
CC(Sc1ncc(C#N)c(N)n1)C(=O)Nc1ccccc1 (stereo not given)	31.6µM*	-25.1%	-1.8%	?	-0.7%	i
C#C[C@@]1(O)CC[C@@H]2[C@@H]3CCC4=CC(=O)CC[C@@H]4[C@H]3CC[C@]21C	?	-9.9%[25.7 µM]	-4.4%[25.7 µM]	?	2.7%[25.7 µM]	.
O=C(NCCO)c1ccc(Cl)cc1	15.1%[11.4 µM]	-19.0%[11.5 µM]	0.9%[11.5 µM]	-4.0%[11.4 µM]	0.2%[11.5 µM]	.
O=C(O)CCCSc1nc2ccccc2s1	22.8%[11.4 µM]	21.8%[11.5 µM]	-1.2%[11.5 µM]	-3.9%[11.4 µM]	5.2%[11.5 µM]	.
O=C(c1cnccn1)N1CCC2(CC1)CN(C(c1ccccc1)c1ccccc1)C2	10.1%	-18.1%	-2.9%	1.0%	-1.1%	.
COc1ccc(C(=O)N2CCC3(CC2)CN(c2ccccn2)C3)cc1	17.4%	-0.9%	-3.1%	25.8%	1.2%	.
O=C(CSc1nc(-c2ccccc2)cs1)NC(=O)NCc1ccco1	24.8%	25.1µM*	-1.4%	-1.7%	-3.4%	.
CC(=O)OCc1ccco1	?	-2.0%	2.4%	?	0.5%	.
Cc1csc(NC(=O)CSc2nc3ccccc3c(=O)[nH]2)n1	14.0%	-7.8%	-1.5%	11.3%	-2.9%	>76.9
CN(C)[C@H]1C(=O)C(C(=O)NCN2CCCC2)=C(O)[C@]2(O)C(=O)C3=C(O)c4c(O)cccc4[C@](C)(O)[C@H]3C[C@H]12	12.9%[11.4 µM]	-5.1%[11.5 µM]	-1.6%[11.5 µM]	-5.2%[11.4 µM]	-14.8%[11.5 µM]	.
C/C(CCC(=O)OC[C@@H]1O[C@H](C#Cc2ccccc2)C=C[C@@H]1Oc1ccc(C)cc1)=N/OC[C@@H](O)COCc1ccco1	5.2%[11.4 µM]	9.2%[11.5 µM]	-5.5%[11.5 µM]	1.1%[11.4 µM]	-0.2%[11.5 µM]	.
